In all, about 97,000 compounds went through this assay and about 130 (0.13%) were called active. Cut-off read from the data, not from the text of the source: active = inhibition above about 34% (passing the limit was not always enough); inactive = the rest. Shown is part of a subset that was picked to be rich in actives.
These compounds were tested against Serine/threonine-protein kinase PLK1 (Homo sapiens) (UniProt P53350) (assay: Plk1 polo box domain binding inhibitors, primary screen, biochemical, fluorescence polarization (AID 693)). Settings: Plk1 PBD phosphopeptide binding, active compounds read high,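 tested at about 20 µM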.
Sequence of Serine/threonine-protein kinase PLK1 (Homo sapiens) (P53350 whole entry, looked up, the tested form may be a part): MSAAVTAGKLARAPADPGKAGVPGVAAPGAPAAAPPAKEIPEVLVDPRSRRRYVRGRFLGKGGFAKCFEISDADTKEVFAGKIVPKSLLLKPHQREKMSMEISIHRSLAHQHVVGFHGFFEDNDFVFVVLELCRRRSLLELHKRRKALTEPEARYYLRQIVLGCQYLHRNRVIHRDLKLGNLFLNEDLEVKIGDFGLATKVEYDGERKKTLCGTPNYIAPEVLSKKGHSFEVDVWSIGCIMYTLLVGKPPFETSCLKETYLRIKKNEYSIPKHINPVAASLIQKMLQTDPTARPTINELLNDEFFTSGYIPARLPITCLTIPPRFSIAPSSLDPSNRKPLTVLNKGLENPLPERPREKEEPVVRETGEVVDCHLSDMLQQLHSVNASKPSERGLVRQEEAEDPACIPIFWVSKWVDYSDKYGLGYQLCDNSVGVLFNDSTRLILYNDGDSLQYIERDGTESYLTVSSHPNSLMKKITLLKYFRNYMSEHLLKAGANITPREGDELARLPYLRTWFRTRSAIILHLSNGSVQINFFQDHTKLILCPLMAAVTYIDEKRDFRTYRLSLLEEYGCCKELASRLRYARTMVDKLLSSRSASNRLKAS

| Compound | inhibition |
| --- | --- |
| Clc1ccc(-c2cc(COc3ccccc3)no2)cc1Cl | -15.4% (inactive) |
| COC(=O)c1ccccc1NC(=O)Cc1ccccc1OC | 12.5% (inactive) |
| O=C(COc1ccc(Cl)cc1)NCCC1=CCCCC1 | 14.2% (inactive) |
| Cc1cc(NC(=O)/C=C/C(=O)N(c2ccccc2C)C(C(=O)NC2CCCC2)c2ccc(F)cc2)no1 (stereo not drawn) | -15.6% (inactive) |
| COc1ccc(CCN(C(=O)COc2ccccc2)c2nc(-c3ccccc3)cs2)cc1OC | -9.73% (inactive) |
| CCC(C)(C)c1ccc(Oc2ccc(NC(=O)COC(=O)C3=COCCO3)cc2)cc1 | 1.77% (inactive) |
| CNC(=O)/C(=C\C=C\c1ccccc1)NC(=O)c1ccc([N+](=O)[O-])cc1 | -9.26% (inactive) |
| O=[N+]([O-])c1cccc(-c2nnc3c4ccccc4c4ccccc4n23)c1 | -7.67% (inactive) |
| COc1ccc(C)cc1NC(=O)CCC(=O)Nc1nnc(C(F)(F)F)s1 | 19% (inactive) |
| CC(=NCc1ccco1)c1c(C(F)(F)F)[nH]n(-c2nc3ccccc3s2)c1=O | 9.65% (inactive) |
| CC(=O)NC1(c2cccc(F)c2)CCN(CC(=O)NC(C)C)CC1 | 15.8% (inactive) |
| O=c1c([N+](=O)[O-])cc(C(F)(F)F)cn1Cc1cccc(Cl)c1 | 2.97% (inactive) |
| CC(=O)NS(=O)(=O)c1ccc(NC(=O)/C=C/c2ccccc2Cl)cc1 | 18.9% (inactive) |
| COC(=O)c1nc2ccccc2s1 | -0.85% (inactive) |
| COc1ccc2c(Cl)c(C(=O)NCc3ccco3)sc2c1 | -10.8% (inactive) |
| COc1ccc(Nc2oc(-c3ccccc3Cl)nc2C#N)cc1 | 42.4% (active) |
| CCOC(=O)c1cc2n(c1C)-c1ccccc1C2=O | -27.7% (inactive) |
| Cc1ccc(NC(=O)COc2ccc(-n3ccnc3)cc2)cc1Cl | 2% (inactive) |
| CCOC(=O)c1sc2nc(SC)nc(-c3ccccc3)c2c1N | -9.12% (inactive) |
| COC(=O)c1ccc(C(=O)OC)c(NC(=S)N2CCCCC2)c1 | -20.3% (inactive) |
| CC(C)(C)NS(=O)(=O)CC12CCC(CC1=O)C2(C)C (stereo not drawn) | -2.53% (inactive) |

| Compound | inhibition |
| --- | --- |
| O=C(N/N=C/c1ccc(O)c(O)c1)C1c2ccccc2Oc2ccccc21 | -30.1% (inactive) |
| COc1cc(/C=C2/C(=O)ON=C2C)ccc1OCc1ccccc1F | -10.3% (inactive) |
| CS(=O)(=O)N(CC(=O)N1CCN(c2ccc(F)cc2)CC1)C1CCCCC1 | -6.27% (inactive) |
| CC(=O)Nc1ccc(OCC(O)CN2CCN(c3ccccc3Cl)CC2)cc1 (stereo not drawn) | -14% (inactive) |
| O=C(CCn1c(SCC(=O)c2ccccc2)nc2ccccc2c1=O)NCc1ccc(F)cc1 | 4.81% (inactive) |
| CCCCNC(=O)c1onc(CSc2cccc(OC)c2)c1C(=O)O | 25.6% (inactive) |
| COc1cc(OC)c(/C=N/NC(=O)c2ccc([N+](=O)[O-])cc2)cc1Br | -6.93% (inactive) |
| O=C(NC1CCCCC1)c1cc([N+](=O)[O-])ccc1N1CCOCC1 | 22% (inactive) |
| O=C(CCc1ccccc1)NCc1cccnc1 | 22.9% (inactive) |
| Cn1c(N)c(C(=O)COC(=O)C23CC4CC(CC(C4)C2)C3)c(=O)n(C)c1=O | -3.11% (inactive) |
| COc1ccc(C(=O)Nc2ccc(CN3CCOCC3)cc2)cc1 | -5.41% (inactive) |
| CCOc1cc2[nH]c(=S)n(CCN3CCCCC3C)c(=O)c2cc1OCC (stereo not drawn) | -2% (inactive) |
| COc1ccc(-c2nnc(SCC(=O)c3ccc4c(c3)OCCO4)o2)cc1 | -3.12% (inactive) |
| COC(=O)c1ccc(OCC(=O)NC(C)(C)C)cc1 | 5.58% (inactive) |
| CCCC(O)(c1ccc(OC)cc1)C(CN(C)C)c1ccccc1 (stereo not drawn) | 3.1% (inactive) |
| CCOC(=O)c1cc2n(c1N)-c1ccccc1C2=O | 45.1% (active) |
| Cc1ccccc1NC(=S)Nc1cccc([N+](=O)[O-])c1 | 34.5% (inactive) |
| CCOc1cc(CNCCN(C)C)c(Cl)cc1OCC(=O)NCCc1ccccc1 | 9.84% (inactive) |
| O=C(Nc1cc2c3c(c1)C1CCCC1CN3CC1CCCC21)c1ccc([N+](=O)[O-])cc1 (stereo not drawn) | -24.1% (inactive) |
| Cc1nn(CCOc2ccccc2)c(=O)n1-c1ccccc1F | 8.4% (inactive) |
| CC(C)CCNC(=O)Cn1c(=O)oc2cc(S(=O)(=O)N3CC(C)CC(C)C3)ccc21 (stereo not drawn) | -16.6% (inactive) |

| Compound | inhibition |
| --- | --- |
| COCCOC(=O)c1sc(=S)n(CCOC)c1N | -9.37% (inactive) |
| N#Cc1ccccc1CN1C(=O)S/C(=C/c2cccn2-c2cccc(C(=O)O)c2)C1=O | -6.67% (inactive) |
| CCC(c1nnnn1C(C)(C)C)N(Cc1cc2cccc(C)c2n2nnnc12)C1CCCC1 (stereo not drawn) | -13.2% (inactive) |
| O=C(CCN1CCc2ccccc2C(O)(c2ccccc2)C1)c1ccc2c(c1)OCCO2 (stereo not drawn) | 16.3% (inactive) |
| N#CCSc1nc2ccc(N3CCOCC3)cc2c(=O)n1CCc1ccccc1 | -3.34% (inactive) |
| COc1cc(/C=N\NC(=O)CNC(=O)c2cccc([N+](=O)[O-])c2)ccc1O | -17.4% (inactive) |
| CC1(C)CC(CC(=O)O)C(=O)O1 (stereo not drawn) | -18.7% (inactive) |
| O=C(Nc1ccccc1-c1nnn(CC(=O)N2CCCc3ccccc32)n1)c1cccc(Cl)c1 | -7.34% (inactive) |
| COc1ccc(C(C)=O)cc1CN1C(=O)NC2(CCCCC2C)C1=O (stereo not drawn) | 3.66% (inactive) |
| COc1cc(C(=O)N2CCN(C/C=C/c3ccccc3)CC2)cc(OC)c1C | -11.1% (inactive) |
| Cc1noc(/C=C/c2ccco2)c1S(=O)(=O)N1CCC(C(=O)N2CCc3ccccc32)CC1 | -18.1% (inactive) |
| O=c1c2ccccc2nnn1CSc1nnnn1-c1ccccc1 | -3.85% (inactive) |
| Cc1noc(C)c1C(=O)N1CCOCC1 | -11% (inactive) |
| CCOC(=O)C1(S(=O)(=O)c2ccc(Cl)cc2)CCN(Cc2ccccc2)CC1 | -3.07% (inactive) |
| Cc1ccccc1NC(=O)c1ccccc1NS(=O)(=O)c1cccc2cccnc12 | 4.72% (inactive) |
| CC1CC(C)CN(S(=O)(=O)c2cccc(C(=O)N3C(=O)c4cccc(N)c4C3=O)c2)C1 (stereo not drawn) | 24.3% (inactive) |
| CCOC(=O)C1CSC(CC(=O)Nc2ccc(OCC)cc2)C(=O)N1 (stereo not drawn) | 13.9% (inactive) |
| O=C(OCc1cn(-c2ccc(Cl)c(Cl)c2)nn1)c1ccccc1Cl | 1.36% (inactive) |
| CCCCCN1CC(O)=C(c2ccccc2)C1=N | -1.22% (inactive) |
| N#C/C(=C(\O)CCl)c1nnc2n1CCCCC2 | -0.62% (inactive) |
| CC1(C)CC(=O)C=C(NCCCNC2CCCCC2)C1 | -8.28% (inactive) |
